In publication PMC5700166:
Changes are numbered by the printed parent chain.

How the values were obtained:
Assay in all cases: protein-binding microarray (PBM); PBM: ~300 nM protein, 6 mM HEPES pH 7.8, 80 mM KCl, 0.5 mM EDTA, 0.5 mM EGTA, 6% glycerol, 35 ng/ul poly-dIdC, 1% milk, 1 h, room temperature; Ap Aiptasia and Nv Nematostella (sea anemones) / Co Capsaspora / Aq Amphimedon (sponge) / Dm Drosophila / Hu human; RHD is the Rel homology domain; high values mean tight binding
Details in all cases: dsDNA, one strand shown
GST-Ap-NF-kB RHD = target: T1, GST-Ap-NF-kB RHD (Exaiptasia pallida (Aiptasia), UniProt A0A913YAJ5 2-422)
T1 sequence: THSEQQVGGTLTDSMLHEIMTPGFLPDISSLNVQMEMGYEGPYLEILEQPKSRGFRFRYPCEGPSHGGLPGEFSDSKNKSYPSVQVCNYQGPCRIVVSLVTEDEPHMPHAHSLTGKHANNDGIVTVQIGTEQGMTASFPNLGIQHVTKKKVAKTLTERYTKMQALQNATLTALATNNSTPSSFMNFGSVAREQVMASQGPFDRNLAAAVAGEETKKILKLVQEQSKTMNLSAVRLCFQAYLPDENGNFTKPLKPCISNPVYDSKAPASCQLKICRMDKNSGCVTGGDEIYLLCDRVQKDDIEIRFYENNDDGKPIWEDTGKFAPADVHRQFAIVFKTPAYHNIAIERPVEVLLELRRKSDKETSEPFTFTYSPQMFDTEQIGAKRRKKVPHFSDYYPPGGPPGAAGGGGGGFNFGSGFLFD

[1] = target: T2, GST-Nv-NF-kB (Cys allele) (Nematostella vectensis, UniProt E5G601 2-411)
T2 sequence: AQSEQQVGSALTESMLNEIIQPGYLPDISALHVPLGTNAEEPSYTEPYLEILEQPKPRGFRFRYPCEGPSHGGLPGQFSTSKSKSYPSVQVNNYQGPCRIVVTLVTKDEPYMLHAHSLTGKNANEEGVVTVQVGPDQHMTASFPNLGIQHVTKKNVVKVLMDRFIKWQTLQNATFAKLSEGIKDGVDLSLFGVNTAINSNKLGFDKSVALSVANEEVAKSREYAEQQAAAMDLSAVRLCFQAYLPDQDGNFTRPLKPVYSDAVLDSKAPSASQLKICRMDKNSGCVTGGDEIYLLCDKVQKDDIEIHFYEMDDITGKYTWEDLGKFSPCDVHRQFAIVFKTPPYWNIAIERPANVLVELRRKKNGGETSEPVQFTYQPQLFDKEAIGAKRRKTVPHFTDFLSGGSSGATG

[2] = target: T3, GST-Nv-NF-kB (Ser allele) (Nematostella vectensis, UniProt A7UNT2 2-411)
T3 sequence: T2 sequence with Q21R, C66S, S207N, E215Q, V217A, E225K, A268E, D399E

GST-Co-NF-kB = target: T4, GST-Co-NF-kB (Capsaspora owczarzaki, UniProt F1ARL5 200-546)
T4 sequence: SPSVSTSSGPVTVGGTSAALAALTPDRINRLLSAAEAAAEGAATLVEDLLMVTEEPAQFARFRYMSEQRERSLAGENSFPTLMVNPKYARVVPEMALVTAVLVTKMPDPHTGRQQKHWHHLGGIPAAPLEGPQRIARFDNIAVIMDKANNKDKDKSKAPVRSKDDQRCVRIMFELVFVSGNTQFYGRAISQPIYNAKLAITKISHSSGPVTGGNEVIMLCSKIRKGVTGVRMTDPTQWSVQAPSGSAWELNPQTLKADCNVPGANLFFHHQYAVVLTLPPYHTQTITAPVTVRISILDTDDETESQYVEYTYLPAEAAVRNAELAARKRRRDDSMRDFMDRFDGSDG

GST-Dm-Relish = target: T5, GST-Dm-Relish (Drosophila melanogaster, UniProt Q94527 99-473)
T5 sequence: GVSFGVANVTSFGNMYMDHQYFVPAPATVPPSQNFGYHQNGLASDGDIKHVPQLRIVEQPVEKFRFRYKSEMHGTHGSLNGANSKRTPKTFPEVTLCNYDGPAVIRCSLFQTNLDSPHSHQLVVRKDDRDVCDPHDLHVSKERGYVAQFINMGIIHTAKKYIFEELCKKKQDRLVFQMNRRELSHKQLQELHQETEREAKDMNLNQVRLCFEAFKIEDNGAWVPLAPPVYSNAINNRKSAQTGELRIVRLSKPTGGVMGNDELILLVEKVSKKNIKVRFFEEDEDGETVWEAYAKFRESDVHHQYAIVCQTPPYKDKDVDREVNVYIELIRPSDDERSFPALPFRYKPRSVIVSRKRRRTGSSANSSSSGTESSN

GST-Aq-NF-kB = target: T6, GST-Aq-NF-kB (Amphimedon queenslandica, UniProt A9Y5G7 2-389)
T6 sequence: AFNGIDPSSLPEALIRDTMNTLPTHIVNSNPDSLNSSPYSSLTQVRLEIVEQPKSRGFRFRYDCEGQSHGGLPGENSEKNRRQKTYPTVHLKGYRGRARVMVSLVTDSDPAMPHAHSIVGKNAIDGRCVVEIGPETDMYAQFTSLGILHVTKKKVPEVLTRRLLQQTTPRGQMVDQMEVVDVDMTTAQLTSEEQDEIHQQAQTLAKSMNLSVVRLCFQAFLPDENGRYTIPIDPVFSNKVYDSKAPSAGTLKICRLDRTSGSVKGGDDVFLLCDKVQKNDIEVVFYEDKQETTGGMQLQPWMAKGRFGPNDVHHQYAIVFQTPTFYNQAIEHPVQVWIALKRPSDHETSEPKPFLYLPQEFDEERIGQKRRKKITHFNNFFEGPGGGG

GST-Hu-p50 = GST-Hu-p50 (Homo sapiens, UniProt P19838 7-356)
GST-Hu-p50, sequence (P19838 7-356): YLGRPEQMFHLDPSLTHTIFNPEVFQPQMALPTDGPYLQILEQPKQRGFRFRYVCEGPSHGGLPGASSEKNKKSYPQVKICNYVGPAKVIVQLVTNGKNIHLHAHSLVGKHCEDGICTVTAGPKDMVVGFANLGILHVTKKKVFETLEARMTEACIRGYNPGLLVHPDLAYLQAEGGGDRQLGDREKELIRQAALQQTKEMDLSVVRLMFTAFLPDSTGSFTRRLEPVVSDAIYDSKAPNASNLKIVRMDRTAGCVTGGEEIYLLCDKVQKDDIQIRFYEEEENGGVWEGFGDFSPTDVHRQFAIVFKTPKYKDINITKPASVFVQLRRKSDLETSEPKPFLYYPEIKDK

| Sequence | binding signal (GST-Ap-NF-kB RHD) [z-score] | binding signal [1] [z-score] | binding signal [2] [z-score] | binding signal (GST-Co-NF-kB) [z-score] | binding signal (GST-Dm-Relish) [z-score] | binding signal (GST-Aq-NF-kB) [z-score] | binding signal (GST-Hu-p50) [z-score] |
| --- | --- | --- | --- | --- | --- | --- | --- |
| CCGATTAACATCACTAGTTTCCCTGATGTTAATCGGGTCTTGATTCGCTTGACGCTGCTG | 3.06 | 3.43 | 4.61 | 4.16 | 1.28 | 3.03 | 2.26 |
| CCGATTAACATCAAATCTTCCCCTGATGTTAATCGGGTCTTGATTCGCTTGACGCTGCTG | 6.29 | 8.14 | 10.4 | 9.84 | 4.74 | 6.11 | 6.14 |
| CCGATTAACATCACATGGGAATCTGATGTTAATCGGGTCTTGATTCGCTTGACGCTGCTG | 1 | 2.19 | 2.46 | 1.08 | 1.82 | 1.14 | 1.59 |
| CCGATTAACATCAACGAAACCCCTGATGTTAATCGGGTCTTGATTCGCTTGACGCTGCTG | 3.65 | 2.45 | 2.84 | 1.39 | 4.41 | 2.77 | 3.87 |
| CCGATTAACATCACAGTTCCCCCTGATGTTAATCGGGTCTTGATTCGCTTGACGCTGCTG | 6.94 | 6.16 | 7.51 | 8.18 | 3.79 | 4.7 | 5.66 |
| CCGATTAACATCAGGGGGGACTATGATGTTAATCGGGTCTTGATTCGCTTGACGCTGCTG | 5.46 | 5.17 | 4.88 | 5.47 | 4.09 | 4.64 | 3.99 |
| CCGATTAACATCAGGGGATCCCCTGATGTTAATCGGGTCTTGATTCGCTTGACGCTGCTG | 14.6 | 11.6 | 12.1 | 7.53 | 10.8 | 11.3 | 7.87 |
| CCGATTAACATCAGAAATTCCCCTGATGTTAATCGGGTCTTGATTCGCTTGACGCTGCTG | 9.89 | 12.3 | 13.2 | 8.74 | 8.87 | 8.89 | 7.96 |
| CCGATTAACATCACCCGCCCCCCTGATGTTAATCGGGTCTTGATTCGCTTGACGCTGCTG | 4.08 | 4.08 | 2.95 | 4.02 | 4.78 | 4.22 | 3.85 |
| CCGATTAACATCACAGAATTCCCTGATGTTAATCGGGTCTTGATTCGCTTGACGCTGCTG | 5.09 | 6.44 | 6.81 | 3.6 | 4.28 | 5.42 | 4.93 |
| CCGATTAACATCACGGGGATTTATGATGTTAATCGGGTCTTGATTCGCTTGACGCTGCTG | 7.32 | 7.95 | 8.97 | 4.67 | 8.32 | 5.47 | 6.63 |
| CCGATTAACATCACCCCACCCCCTGATGTTAATCGGGTCTTGATTCGCTTGACGCTGCTG | 3.67 | 2.66 | 3.49 | 3.94 | 4.21 | 3.4 | 3.36 |
| CCGATTAACATCAGGGGGAACCCTGATGTTAATCGGGTCTTGATTCGCTTGACGCTGCTG | 8.64 | 7.75 | 7.25 | 8.49 | 9.93 | 8.13 | 6.39 |
| CCGATTAACATCAAATTCCCAGGTGATGTTAATCGGGTCTTGATTCGCTTGACGCTGCTG | 2.43 | 3.11 | 3.64 | 3.53 | 3.69 | 2.4 | 4.02 |
| CCGATTAACATCAGGATTTCCCCTGATGTTAATCGGGTCTTGATTCGCTTGACGCTGCTG | 10 | 11.1 | 11.4 | 7.55 | 9.64 | 9.68 | 7.53 |
| CCGATTAACATCAATCACCCCCCTGATGTTAATCGGGTCTTGATTCGCTTGACGCTGCTG | 4.05 | 4.27 | 4.76 | 4.97 | 4.64 | 5.36 | 4.4 |
| CCGATTAACATCAGGGGATGAACTGATGTTAATCGGGTCTTGATTCGCTTGACGCTGCTG | 2.44 | 3.65 | 4.24 | 3.23 | 7.62 | 3.73 | 2.94 |
| CCGATTAACATCAGGGGAAACCCTGATGTTAATCGGGTCTTGATTCGCTTGACGCTGCTG | 10.2 | 11.4 | 10.8 | 7.22 | 10 | 9.57 | 7.44 |
| CCGATTAACATCAATATTTCCCCTGATGTTAATCGGGTCTTGATTCGCTTGACGCTGCTG | 8.09 | 10.1 | 13.2 | 10.7 | 5.87 | 6.9 | 7.24 |
| CCGATTAACATCATATTTCCCCATGATGTTAATCGGGTCTTGATTCGCTTGACGCTGCTG | 5.95 | 7.45 | 10.1 | 8.62 | 2.89 | 5.08 | 6.08 |
| CCGATTAACATCAGGAGTGTCCCTGATGTTAATCGGGTCTTGATTCGCTTGACGCTGCTG | 2.12 | 2.48 | 1.44 | 1.05 | 1.23 | 4.83 | 1.29 |
| CCGATTAACATCAGGGGAACCCCTGATGTTAATCGGGTCTTGATTCGCTTGACGCTGCTG | 12.5 | 11.6 | 11.2 | 6.69 | 10.5 | 10.7 | 7.08 |
| CCGATTAACATCACACAATCCCCTGATGTTAATCGGGTCTTGATTCGCTTGACGCTGCTG | 6.64 | 6.65 | 8.71 | 2.94 | 3.98 | 4.86 | 5.87 |
